Among all 1,100 compounds or so, about 100 (9.1%) were called active. Not all results are given here. A number with no mark means an inactive call.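 How the source made its calls: active means inhibition above a per-plate limit, the mean inhibition of that plate's test compounds plus 3 SD (cut at about 25% in these data); inactive means the rest.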
Assay: nonselective Gq signaling antagonists, untransfected CHO – cell-based, fluorescence, CHO-K1, triplicate, counter-screen for OX1R antagonist project (AID 492965);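 further: 0% = ATP challenge with DMSO and 100% = DMSO without ATP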
Conditions: parental CHO-K1, ATP-induced calcium, Fluo-8 fluorescence; at 5.6 µM; active compounds read high

Row | SMILES | inhibition
1 | Cc1cc(-c2ccc(C)c(S(=O)(=O)NC(C)Cc3ccco3)c2)on1 (stereo not given) | -8.08%
2 | CN(c1ccccc1)S(=O)(=O)c1cccc(NC(=O)Cc2ccc(Cl)cc2)c1 | 6.81%
3 | S=C(NCc1ccc(Cl)cc1)NC12CC3CC(CC(C3)C1)C2 | 14%
4 | O=C(N/N=C/c1c(Cl)[nH]c2ccccc12)c1sc2ccccc2c1Cl | 10.8%
5 | N#C/C(=C/c1ccc(N2CCCCC2)o1)C(=O)NCCc1c[nH]c2ccccc12 | 31.6% (active)
6 | Cc1cc(C(=O)NC2CCCc3c2cnn3-c2cccc(C)c2C)c(C)o1 (stereo not given) | 34% (active)
7 | N/C(=N\OC(=O)Nc1ccc(Cl)c(Cl)c1)c1ncc(C(F)(F)F)cc1Cl | 14.7%
8 | COc1ccccc1CNC(=O)C1CCCN(S(=O)(=O)c2cccc3cccnc23)C1 (stereo not given) | -8.22%
9 | Cc1cc(N2CCCC2=O)cc(C)c1S(N)(=O)=O | -0.33%
10 | CCOc1ccc(/C=C/C(=O)OCC(=O)c2ccccc2OC)cc1OC | -17.5%
11 | CCCCC(=O)NNC(=S)NC(=O)C(c1ccccc1)c1ccccc1 | 34.8% (active)
12 | CC1CCCN(CC(O)COCc2ccccc2)C1 (stereo not given) | -5.68%
13 | CCCc1nc2c(c(=O)c3ccccc3n2C)c(=O)n1C1CCCCCC1 | -3.88%
14 | O=C(OC1CCOC1=O)c1ccc(-c2nc3ccccc3s2)s1 (stereo not given) | 10.7%
15 | CCCCCCCC(=O)NC(Nc1ccccc1OC)C(Cl)(Cl)Cl (stereo not given) | -10.6%
16 | C=CCn1c(SCC(=O)Nc2nc3ccccc3s2)nnc1-c1ccccc1O | -4.55%
17 | CCc1ccccc1OCC(=O)Nc1ccc(C)c(S(=O)(=O)N2CCCCCC2)c1 | 2.45%
18 | Nc1nc(COC(=O)CCC(=O)c2ccc(Cl)cc2)nc(Nc2ccccc2)n1 | -7.47%
19 | O=C(CCCN1CCc2[nH]c3ccc(F)cc3c2C1)c1ccc(F)cc1 | 26.8% (active)
20 | Cc1cc(C)cc(NC(=O)C2CCCN2S(=O)(=O)c2cccc3cccnc23)c1 (stereo not given) | -10.6%
21 | N#CC(=C1SC=CS1)c1nc(-c2ccccc2)cs1 | -3.94%
22 | COCc1c(C(=O)OCC(=O)Nc2ccc(OC(F)F)cc2)oc2ccccc12 | -3.09%

Row | SMILES | inhibition
23 | Cc1cccc(NS(=O)(=O)c2cccc(C(=O)NNC(=O)c3ccccc3O)c2)c1 | 15.6%
24 | O=C(Nc1cccc2cccnc12)c1cccc(N2C(=O)CCC2=O)c1 | -5.5%
25 | c1coc(CNc2ncnc3ccccc23)c1 | 26.1% (active)
26 | COc1ccc(N2CC(C(=O)NCCN3C(=O)S/C(=C\c4cccnc4)C3=O)CC2=O)c(OC)c1 (stereo not given) | -8.16%
27 | CCOC(=O)N1CCN(c2cc(C)c([N+](=O)[O-])cc2F)CC1 | 13.3%
28 | Cc1ccc(NC(=O)COc2ccc(-n3ccnc3)cc2)cc1Cl | 15.7%
29 | COc1cccc(C(=O)NC(=O)Nc2nc(C)cc(C(F)(F)F)n2)c1 | -10.8%
30 | CCOC(=O)c1cccc(NC(=O)CN(c2ccc(C)cc2)S(=O)(=O)c2c(C)noc2C)c1 | -18.6%
31 | COc1cccc(/C=N/Nc2cc(C)nc(-c3ccccc3O)n2)c1O | -5.66%
32 | COc1ccc2[nH]cc(/C=C(/C#N)S(=O)(=O)c3ccccc3)c2c1 | -11.6%
33 | CC(Oc1ccc2ccccc2c1)C(=O)NNC(=S)NC(=O)c1ccco1 (stereo not given) | -8.71%
34 | O=C(NC(Cc1c[nH]c2ccccc12)C(=O)N/N=C/c1ccc(Br)cc1)c1cccs1 (stereo not given) | 3.66%
35 | COc1cc2ccccc2cc1C(=O)Nc1ccc(N2CCOCC2)cc1 | -8.59%
36 | Cc1cccc(NC(=O)Nc2cccc(Oc3c(F)c(F)c(F)c(F)c3F)c2)c1 | 38.9% (active)
37 | O=C(Nc1cccc(NC(=O)N2CCN(c3ccccc3)CC2)c1)N1CCN(c2ccccc2)CC1 | 6.96%
38 | Cc1ccc2c(C)c(C(=O)N(C)CCC3CCCCO3)oc2c1C (stereo not given) | -10%
39 | C/C(N)=C(/C#N)C(=O)COC(=O)c1cc(-c2ccc(C)cc2)nc2ccccc12 | -4.89%
40 | CC(C)(C)NC(=O)CN(C(=O)c1csnn1)c1ccccc1-c1ccccc1 | -0.67%
41 | S=c1[nH]nc(-c2cc(-c3ccccc3)n[nH]2)n1/N=C/c1c2ccccc2cc2ccccc12 | -7.45%
42 | CCn1c(SCC(=O)c2ccc3ccccc3c2)nnc1-c1cccs1 | -8.88%
43 | O=C1c2ccccc2S(=O)(=O)N1CC(O)Cn1c2ccccc2c2ccccc21 (stereo not given) | 4.28%
44 | CCOc1cc(/C=C(\C#N)c2nc(-c3cccs3)c(NC(C)=O)s2)ccc1O | 14.1%

Row | SMILES | inhibition
45 | NC(=O)C1=C[C@@H](c2ccc3c(c2)OCO3)C[C@@H](OCCCCO)O1 | -5.99%
46 | N#C/C(=C1\CCCN1)c1nc(-c2ccccc2)cs1 | 3.08%
47 | CCOC(=O)c1c(-c2ccc(C)cc2C)csc1NC(=O)CSc1nnnn1C | -6.6%
48 | COc1cccc(/C=N/NC(=O)c2[nH]nc3c2CCc2ccccc2-3)c1O | -10.5%
49 | CCOc1ccc(CCNC(=O)C(CC)n2nc(C)n3c(cc4sccc43)c2=O)cc1OCC (stereo not given) | -2.6%
50 | CC(=O)Nc1cccc(OCC(=O)/C=C2\N(C)c3ccccc3C2(C)C)c1 | 6.99%
51 | N#Cc1nc(-c2cccc3ccccc23)oc1N | -11.2%
52 | COc1ccc2sc(-c3ccc(N(C)C)cc3)c(C#CCO)c2c1 | -6.95%
53 | Cn1c(N)c(C(=O)COC(=O)c2ccc3ccccc3c2)c(=O)n(C)c1=O | 1.91%
54 | CCOC(=O)N1CCN(C(=O)c2ccc(S(=O)(=O)Nc3cccc(C(F)(F)F)c3)cc2)CC1 | 9.17%
55 | Cc1ccc(S(=O)(=O)N2CCN(c3ncnc4ccccc34)CC2)cc1 | 50.8% (active)
56 | O=C(N/N=C/c1sc(N2CCCCC2)nc1-c1cccs1)c1cccnc1 | -6.04%
57 | CC1(C)C2CC=C(/C=N/NC(=O)C3CC3)C1C2 (stereo not given) | -15%
58 | COC(=O)c1sccc1NC(=O)CSc1ccccc1NS(=O)(=O)c1cc(Cl)ccc1Cl | 8.36%
59 | COc1cc(CN2CC(C)CC(C)C2)cc([N+](=O)[O-])c1O (stereo not given) | 22.2%
60 | CCCN(CC(=O)Nc1ccccc1OC)C(=O)CCC(=O)c1ccc(F)cc1 | -5.67%
61 | O=C(Cn1[nH]c(=O)c2ccccc2c1=O)Nc1cccc(-c2nnc3n2CCCCC3)c1 | -5.39%
62 | COc1ccc(/C=C/C(=O)c2ccc(NS(=O)(=O)c3ccc(C)cc3)cc2)cc1O | 2.08%
63 | CCC(=O)N(C)C(c1ccccc1Cl)c1nnnn1-c1c(C)cccc1C (stereo not given) | -6.17%
64 | O=C1C=C(c2ccc(Cl)cc2)C(=O)N1Nc1ccccc1 | 22.4%
65 | Cc1ccccc1S(=O)(=O)N1[C@@H](c2cccc(Cl)c2)C(C(=O)O)=CC[C@H]1c1ccc(Cl)cc1 | 13.3%

Reference: PubChem BioAssay AID492965 (The Scripps Research Institute Molecular Screening Center, 2010)
